In the supplement of paper PMC11417369:
The full ranking holds about 25,000 sequences; the median of “ln(normalized median fluorescence intensity)” is about 6.7, and the highest 2% start at about 10. What follows is part of a selection rich in the highest values, with near analogues and random picks from the rest.

system: PfHDP1 homeodomain (GST-tagged); test: gcPBM binding intensity (ln(normalized median fluorescence intensity)); higher = stronger DNA binding
Outline: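 The highest Masliner-normalised natural-log median intensity across replicate spots of either probe orientation is reported as binding intensity. GST-tagged P. falciparum DNA-binding domains expressed in E. coli were applied for 1 h to an Agilent 4 × 180k array of primer-extended double-stranded 36-bp intergenic genomic probes plus negative controls, and bound protein was detected with Alexa488 anti-GST antibody and scanned at 488 nm.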

Point of comparison: “ATATATTATATTATATGTACTTAAAAAAGTGCAAAG [XGTACX_site318]”, “gcPBM binding intensity (ln)” value 9.16. Against it:
- ATAATATATTTTTGAACACACAATATAGATTTATAT [CACACA_site7857] — lower, 6.35
- TATGCACACAATATATGTACTTATATATTTTAAAAA [XGTACX_site5482] — higher, 9.96
- TTTTATTTTTTATTTGCACACAATATGTAAAAAAAT [CACACA_site2927] — higher, 10.6
- TTTTTTTCAATATTTGCACACGATTATAATATTTAA [CACACA_site2237] — higher, 10.3
- GAACAATATATTTGCACACAAAAAATATATATTTAT [CACACA_site3317] — higher, 10.7
- TTTATATTTTTTTTTGCACACTTTAAAAAAATATAT [CACACA_site1146] — higher, 9.29
- AGGAACAATATATTTGCACACAAAAAATATATATTT [CACACA_site3316] — higher, 10.4
- ATATTTATATATTGCACACAAAAAAAAAAAAAAATC [CACACA_site1629] — higher, 10.4
- TTTTTTTCAATATTTGCACACGATTAAAATATTTAA [CACACA_site5266] — higher, 10.6
- AGCTAAAATATTTTTGCACACGATTTTTTTTTTTTT [CACACA_site1140] — higher, 9.82
- AAAAAAATTAATGTGTGTACTTAGATATAATGTTTA [XGTACX_site8862] — lower, 6.43
- AAAAGTACAATATATATGTATGTGTATAGAATGGTT [TGCATGCA_negctrl_site76] — lower, 7.28
- AAAATATTTTAATGTTGTACATTAATATATTATATA [XGTACX_site2513] — lower, 6.03
- TAAAAATATATACATACATGCATACATATATATGTA [TGCATGCA_site774] — lower, 6.47
- TTATATATTTTTTGCACACCAAAAAAGAGAATATTC [CACACA_site2730] — higher, 10
- TGTGTTTATACGTTTTGTACATATTTTTATTTTGTA [XGTACX_site6425] — lower, 6.74
- TTTTATTCCTTCTTTGCACACGTTTAAAAATATATA [CACACA_site2899] — higher, 10.3
- TATTCTTACACGTTTGCACACTAAAATATATATATA [CACACA_site435] — higher, 9.97
- TTCTTACACGTTTGCACACTAAAATATATATATATA [CACACA_site434] — higher, 10.7
- TCCTTAAAATATATCACACATTTCGTTCATTTATAA [CACACA_site4346] — lower, 6.65
- TAAGATGATATAGACTGTACATATTGAACTTACAAG [XGTACX_site4290] — lower, 6.29
- TATTAACACTTTATAGAAACAAAAAAATAAGCAAAA [XGTACX_negctrl_site295] — lower, 6.79
- TTTCTTCGAAATAGAACACTTGTGCAAAATAAGCAA [XGTACX_negctrl_site361] — higher, 11.2
- CACTGTAAATAGAAAGTGCAAAAATTGTAAATAAAA [GTGCAC_site9980] — lower, 9
- GTTTTTAGTATTTTTTGTACTTAATACATAGCCTTA [XGTACX_site7318] — lower, 6.22
- AGATAAAATATATATGCACACACATATATATTTCAT [CACACA_site9183] — the same, 9.16
- TCATACAATATTAAATGTACATATATATATATATAT [XGTACX_site8828] — higher, 9.25
- TATATAATATATTAATGTACTTAAAATATATTCTAT [XGTACX_site1235] — lower, 6.16
- TATCAAAATAAATGCACACAAATTGCACATATCTAT [CACACA_site1097] — higher, 10.7
- TTTATCAAAATAAATGCACACAAATTGCACATATCT [CACACA_site8281] — higher, 10.9
- TTCATATAAATACATGCACACAAAAATATCAATACA [CACACA_site8753] — lower, 8.91
- CATATAAATACATGCACACAAAAATATCAATACATT [CACACA_site2392] — lower, 8.76
- TTTTTTCATATAAATACATGCACACAAAAATATCAA [TGCATGCA_site602] — lower, 8.53
- ATAAATTTTTTATGAACACACAAATACACCCACTCA [CACACA_site5465] — lower, 7.07
- TACTTTCAAAAGATCACACATATATATATATATATA [CACACA_site5630] — higher, 9.53
- TCCTTAAAATATGGTTGTACGTACATCCTAGGTGTT [XGTACX_site7068] — lower, 6.52
- TTTTTACGTAAACAAAATAATTATATAATATTATTT [CACACA_negctrl_site1769] — lower, 6.34
- AAAATCATTCCAAAGACATGCATTTTGCAAATAAAA [TGCATGCA_site461] — higher, 9.22
- AATTATTTACCCTATACACACAAAACAGACTAAAAA [CACACA_site6688] — lower, 6.76
- TCGTGTGAAAATATTACACACATTTACTATAGTATC [CACACA_site7590] — lower, 6.65
- AATTTATTTTTAAAAAGTACATACTTAAGAAAACGA [XGTACX_site3660] — lower, 6.85
- CTGTACACTTAAACGGTGCAAAAAGAAAAAAAAGAA — higher, 10.6
- TTTGAACTCTTAAGTGGTACAAATTTGTATTTTCTC [XGTACX_site2322] — lower, 6.52
- TAATGAAGCTTATGCACACGTTCATTATTTATATTA [CACACA_site3219] — higher, 10.4
- ATGCTTTTATGCACACGTACAAAAATATTATATAAT [XGTACX_site5589] — higher, 10.9
- TATTGCACAAAATAATTTTATTATACTTTATGTTAG [TGCATGCA_negctrl_site574] — higher, 10.8
- TTTATTATACAAAATTGTACTTTATAATTTTATGTA [XGTACX_site5846] — lower, 6.31
- TAAATTTTAATATGCACACAAAATGTTATATTAAAA [CACACA_site4366] — higher, 9.86
- AATAATGAAGCTTATGCACACGTTCATTATTTATAT [CACACA_site5736] — higher, 10.6
- TATGAATGCTTTTATGCACACGTACAAAAATATTAT [CACACA_site8851] — higher, 9.99
- TGAATGCTTTTATGCACACGTACAAAAATATTATAT [CACACA_site2668] — higher, 10.4
- TTCTTTATTATATGCACACGTACATATAATATATAT [CACACA_site2018] — higher, 9.96
- TTTATTATATGCACACGTACATATAATATATATATA [XGTACX_site4108] — higher, 10.8
- AATTCTTTATTATATGCACACGTACATATAATATAT [CACACA_site8621] — higher, 9.66
- TATATTCATAATATTACACACGTTCATTTATTTTAA [CACACA_site2031] — lower, 6.67
- TAGTAAAAACCAAAATGTACATGTGCCATTTTTTTA [XGTACX_site2630] — lower, 6.15
- TTTTTATTGTTGCTATATTTATAACAATTTATCATA [GTGCAC_negctrl_site75] — lower, 6.6
- TTACACATGAGAAAATGTACATATAATAAAATATGT [XGTACX_site904] — lower, 6.52
- TATATCCACATTTTTAGTACTTAAAAATAAATAAAC [XGTACX_site3826] — lower, 6.62
- AATTATATATAAAGAAGTACTATTTCAAGGAGTTTT [XGTACX_site3837] — lower, 6.34
- ATAATAATAATAAAAAGTACATTTAATTATATAGAA [XGTACX_site7742] — lower, 6.51
- TAACCTAAAATAACTACACACACATAAAAAAAAAAA [CACACA_site8807] — lower, 6.58
- AACAAACACAGACACACACACACACCCAAATGATTA [CACACA_site2431] — lower, 6.98
- ATGTATGTTTGTTATGCACACAAATGCATCTTATTT [CACACA_site8861] — higher, 10.3
- TTGTTCGATATATGCACACAGTTTTGTTATTTTTCC [CACACA_site4972] — higher, 9.91
- GTATGTTTGTTATGCACACAAATGCATCTTATTTCC [CACACA_site2690] — higher, 10.8
- AAAAAAAAAAAAAAAGGTACAGTAAAAAATTCCTCT [XGTACX_site5947] — lower, 6.46
- AAAATTAAAATAGTAATACACACTTCATAGGAAATG [CACACA_site1762] — lower, 6.02
- AGATATATAAATATTACACACTATATATCTATTTAT [CACACA_site6466] — lower, 6.64
- ATACATAAAATTAAAACACACATTTTATTAAATACG [CACACA_site2167] — lower, 6.44
- ATTTATATTTAATATACACACATTATTTTTTTATAT [CACACA_site574] — lower, 6.86
- TTTTTTTATATTTTTAGTACACATTGGTATATATAT [XGTACX_site4114] — lower, 6.77
- TTAGTAAATACATTTGCACACATTATTTTTTAACAT [CACACA_site5448] — higher, 10.7
- TATTTAAAAATATATACACACATTTTATATTATTAT [CACACA_site781] — lower, 6.32
- TTAGTATATACATTTGCACACATTATTTTTTAACAT [CACACA_site2618] — higher, 10.5
- AATTATATAACAAATTGTACGAATGAAAATATTATT [XGTACX_site4237] — lower, 6.79
- ATATTTTTATGATGTATCCAAGAAATGGAACTATAT [CACACA_negctrl_site1268] — lower, 6.23
- AAAATATAAATATATTGTACTGTTATATAATAAAAT [XGTACX_site2132] — lower, 6.41
- ATGAAAAAAAGACATGCATGTAAATATAAATTGCTT [TGCATGCA_site504] — lower, 6.68
- ATAAATATGTAAAAAACATGCAAAAAATTAAAGACA [TGCATGCA_site912] — lower, 7.22
- TGTTGTAAATTAAAGACATGCACGTGAGAAAATATA [TGCATGCA_site285] — higher, 11
- TTTTTATATTTTACATGTACATAAATATATTATATA [XGTACX_site958] — lower, 6.46
- AAATACATACATTAATGTACAAATAGAAACACTCTT [XGTACX_site1512] — lower, 6.85
- TGAATATTTATACATGCACACTAAAATAAAGAATCT [CACACA_site5351] — lower, 8.07
- ACGGACAATACGGAAACACACAAGTTATTTTATCAT [CACACA_site7310] — lower, 6.21
- TAATGTTGAGAATTTTGTACATATAGATCAATTTAT [XGTACX_site5426] — lower, 6.33
- TTATGATAATTTTGCACACACTTAGGAAAAATTATG [CACACA_site4949] — higher, 10.9
- TTCAAAAAAGGAAAGTTGCACTTGATACGCTTATTA [GTGCAC_site9411] — lower, 7.38
- TTATGATAACTTTGCACACACTTAGGAAAAGTTATG [CACACA_site6836] — higher, 10.6
- AAAGTAGGCTTATATGCACACTTTGAAATATTATAA [CACACA_site5117] — higher, 9.77
- TTTTATGATAATTTTGCACACACTTAGGAAAAATTA [CACACA_site1556] — higher, 10.4
- ACGTTAGGCTTATTTGCACACTTGTATTATAATTTT [CACACA_site1317] — higher, 10.3
